# “And” between values parts separate entries of the source, which are not always exact repeats. Equal values may be shown once. Results filed as inconclusive are left out. Entries that show only a call come without a potency. Some structures have more than one record in an assay (separate samples or runs), and their calls can disagree. The source made the active and inactive calls. Unless noted, the call rests on the fitted dose curve; in most records, active means well fitted curve in the direction sought with a large enough effect in the repeat runs; inconclusive means weak or mixed curves; inactive means no such curve, though single readings can be large; an effect the other way counts as inactive or inconclusive.
# Columns and labels:
# [1] = qHTS assay to test for compound auto fluorescence at 535 nm (green) in HEK293 cells (AID 720680)
# [2] = qHTS assay to test for compound auto fluorescence at 460 nm (blue) in HEK293 cell free culture (AID 720681)
# Summary of the method: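 Blue fluorescence (Ex 405/Em 460 nm, triamterene-equivalent) was read immediately after pin transfer of compound or DMSO into medium (DMEM, 10% FBS) without cells.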
# [3] = qHTS assay to test for compound auto fluorescence at 590 nm (red) in HEK293 cell free culture (AID 720683)
# Summary of the method: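 Red-channel autofluorescence of compounds in culture medium (DMEM, 10% FBS), no cells, measured at 540/590 nm. Rose Bengal sodium is the reference fluorophore for equivalence.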
# [4] = qHTS assay to test for compound auto fluorescence at 590 nm (red) in HepG2 cell free culture (AID 720684)
# Summary of the method: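 Steps: dispense MEM/10% FBS medium, no cells; pin compound or DMSO vehicle; read red channel, Ex/Em 540/590 nm. Output given as Rose Bengal sodium equivalents.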
# [5] = qHTS assay to test for compound auto fluorescence at 460 nm (blue) in HepG2 cell free culture (AID 720685)
# Summary of the method: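 Compound (23 nL) or DMSO pinned into cell-free MEM with 10% FBS; blue fluorescence read at 405/460 nm excitation/emission, expressed as auto-fluorescence equivalency to triamterene.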
# [6] = qHTS assay to test for compound auto fluorescence at 535 nm (green) in HepG2 cell free culture (AID 720686)
# [7] = qHTS assay to identify small molecule antagonists of the glucocorticoid receptor (GR) signaling pathway - cell viability counter screen (AID 720693); further: nearly all actives have a fitted effect of over 55% in size; further: potency means the concentration at half of the fitted maximal effect
# [8] = qHTS assay for identifying genotoxic compounds that show differential cytotoxicity against isogenic chicken DT40 cell lines with known DNA damage response pathways - wild type cell line (AID 743012); further: nearly all actives have a fitted effect of over 60% in size; further: potency means the concentration at half of the fitted maximal effect
# Summary of the method: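 Quantitative HTS on parental DT40 cells: 40 h compound treatment at 37 C/5% CO2, with viability then determined by CellTiter-Glo luminescence. Values serve as the DNA repair-proficient reference for differential cytotoxicity.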
# [9] = qHTS assay for identifying genotoxic compounds that show differential cytotoxicity against isogenic chicken DT40 cell lines with known DNA damage response pathways - Rev3 mutant cell line (AID 743014); further: nearly all actives have a fitted effect of over 55% in size; further: potency means the concentration at half of the fitted maximal effect
# [10] = qHTS assay for identifying genotoxic compounds that show differential cytotoxicity against isogenic chicken DT40 cell lines with known DNA damage response pathways - Rad54/Ku70 mutant cell line (AID 743015); further: nearly all actives have a fitted effect of over 60% in size; further: potency means the concentration at half of the fitted maximal effect
# [11] = qHTS assay to identify small molecule antagonists of the androgen receptor (AR) signaling pathway - cell viability counter screen (AID 743033; further: nearly all actives have a fitted effect of over 45% in size; further: potency means the concentration at half of the fitted maximal effect)
# [12] = qHTS assay to identify small molecule antagonists of the androgen receptor (AR) signaling pathway using the MDA cell line - cell viability counter screen (AID 743041; further: nearly all actives have a fitted effect of over 45% in size; further: potency means the concentration at half of the fitted maximal effect)
# Summary of the method: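 Cells were plated at 3,000 per well and left 5 h. Compounds in DMSO were then pinned in, followed by R1881. After 16 h at 37C, CellTiter-Fluor fluorescence gave viability.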
# [13] = qHTS assay to test for compound auto fluorescence at 460 nm (blue) in HepG2 cells (AID 720687)
# Summary of the method: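 Blue-channel autofluorescence (Ex/Em 405/460 nm, triamterene-equivalent) was measured after 1 hr compound exposure at 37 C, 5% CO2. Cells were HepG2, plated overnight at 37 C in MEM plus 10% FBS.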
# [14] = molecular target: Glucocorticoid receptor (Homo sapiens) (UniProt P04150); experiment: qHTS assay to identify small molecule agonists of the glucocorticoid receptor (GR) signaling pathway (AID 720691; active means well fitted activation curve with a large enough effect in the signal ratio in the repeat runs, not every such curve was filed as active; the % refers to the signal ratio)
# Sequence of Glucocorticoid receptor (Homo sapiens) (P04150 whole entry, looked up): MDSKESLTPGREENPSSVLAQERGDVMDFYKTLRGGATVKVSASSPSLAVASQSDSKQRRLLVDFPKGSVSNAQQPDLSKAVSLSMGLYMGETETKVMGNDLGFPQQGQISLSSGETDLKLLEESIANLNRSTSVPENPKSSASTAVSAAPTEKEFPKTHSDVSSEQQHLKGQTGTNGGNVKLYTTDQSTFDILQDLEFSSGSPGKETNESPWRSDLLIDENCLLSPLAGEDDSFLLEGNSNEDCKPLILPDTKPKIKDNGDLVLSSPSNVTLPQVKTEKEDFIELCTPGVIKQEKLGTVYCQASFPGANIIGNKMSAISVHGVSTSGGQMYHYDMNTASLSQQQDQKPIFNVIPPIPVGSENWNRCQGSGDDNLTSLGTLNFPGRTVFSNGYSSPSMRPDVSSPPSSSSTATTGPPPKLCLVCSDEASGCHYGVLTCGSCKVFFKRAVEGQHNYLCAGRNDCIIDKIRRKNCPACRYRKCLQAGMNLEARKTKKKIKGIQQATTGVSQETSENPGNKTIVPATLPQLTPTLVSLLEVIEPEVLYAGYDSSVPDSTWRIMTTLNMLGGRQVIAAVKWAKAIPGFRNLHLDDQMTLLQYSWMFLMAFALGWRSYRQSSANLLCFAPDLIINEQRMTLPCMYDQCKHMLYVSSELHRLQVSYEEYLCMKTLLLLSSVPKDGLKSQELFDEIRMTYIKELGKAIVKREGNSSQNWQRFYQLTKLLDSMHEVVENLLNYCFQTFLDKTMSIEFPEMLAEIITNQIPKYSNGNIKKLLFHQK
# Summary of the method: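 Beta-lactamase reporter activity, read as fluorescence intensity, was measured in GR-bla HeLa cells exposed to compounds for 18 h at 37 C and then loaded with LiveBLAzer B/G FRET substrate for 2 h at room temperature.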
# [15] = molecular target: Glucocorticoid receptor (Homo sapiens) (UniProt P04150); experiment: qHTS assay to identify small molecule antagonists of the glucocorticoid receptor (GR) signaling pathway (AID 720692; active means well fitted inhibition curve with a large enough effect in the signal ratio in the repeat runs, not every such curve was filed as active; the % refers to the signal ratio; further: potency means the concentration at half of the fitted maximal effect)
# Summary of the method: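 Fluorescence from cleaved LiveBLAzer B/G FRET substrate reports GRE-driven beta-lactamase in HeLa cells; compounds are tested against 5 nM dexamethasone (final) over 18 h at 37 C, substrate incubation 2 h at room temperature.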
# [16] = molecular target: Androgen receptor (Homo sapiens) (UniProt P10275); experiment: qHTS assay to identify small molecule antagonists of the androgen receptor (AR) signaling pathway (AID 743035; active means well fitted inhibition curve with a large enough effect in the signal ratio in the repeat runs, not every such curve was filed as active; the % refers to the signal ratio)
# Sequence of Androgen receptor (Homo sapiens) (P10275 whole entry, looked up): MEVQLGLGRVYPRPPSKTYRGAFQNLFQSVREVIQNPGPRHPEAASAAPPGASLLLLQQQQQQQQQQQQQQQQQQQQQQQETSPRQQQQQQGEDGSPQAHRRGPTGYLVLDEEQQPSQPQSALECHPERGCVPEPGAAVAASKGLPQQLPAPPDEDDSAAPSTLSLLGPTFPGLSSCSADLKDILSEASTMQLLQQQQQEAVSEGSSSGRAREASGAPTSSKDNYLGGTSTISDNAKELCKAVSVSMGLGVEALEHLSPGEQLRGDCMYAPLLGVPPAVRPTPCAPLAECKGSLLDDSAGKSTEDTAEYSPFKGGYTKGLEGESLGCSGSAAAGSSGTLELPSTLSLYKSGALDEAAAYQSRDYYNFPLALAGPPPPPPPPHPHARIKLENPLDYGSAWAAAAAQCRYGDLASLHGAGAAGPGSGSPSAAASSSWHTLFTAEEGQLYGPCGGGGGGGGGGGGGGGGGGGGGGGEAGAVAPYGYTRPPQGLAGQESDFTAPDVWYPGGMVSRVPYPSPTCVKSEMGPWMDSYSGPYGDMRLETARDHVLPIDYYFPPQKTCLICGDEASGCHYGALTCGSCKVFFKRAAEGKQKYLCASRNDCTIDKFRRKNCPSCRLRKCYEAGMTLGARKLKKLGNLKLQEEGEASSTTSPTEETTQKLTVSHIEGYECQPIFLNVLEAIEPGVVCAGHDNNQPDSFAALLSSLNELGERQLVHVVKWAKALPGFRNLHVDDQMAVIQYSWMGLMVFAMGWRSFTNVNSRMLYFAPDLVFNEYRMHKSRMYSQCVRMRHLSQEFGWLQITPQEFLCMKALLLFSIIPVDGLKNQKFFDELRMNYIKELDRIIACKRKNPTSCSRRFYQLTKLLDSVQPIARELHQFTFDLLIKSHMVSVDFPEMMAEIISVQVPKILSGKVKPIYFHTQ
# Summary of the method: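 Cell line: GeneBLAzer AR-UAS-bla GripTite (HEK293). Stimulus: R1881 added after compound. Exposure: 16 h, 37C, 5% CO2. Readout: LiveBLAzer B/G FRET fluorescence after 2 h at room temperature.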
# [17] = molecular target: Androgen receptor (Homo sapiens) (UniProt P10275); experiment: qHTS assay to identify small molecule agonists of the androgen receptor (AR) signaling pathway (AID 743036; active means well fitted activation curve with a large enough effect in the signal ratio in the repeat runs, with a control signal flat, not every such curve was filed as active; the % refers to the signal ratio)
# Summary of the method: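 Fluorescence from a beta-lactamase FRET substrate served as read-out in AR-UAS-bla GripTite HEK293 cells. Cells were treated with DMSO-dissolved compounds for 16 h at 37C, then with LiveBLAzer B/G substrate for 2 h at room temperature.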
# [18] = molecular target: Androgen receptor (Homo sapiens) (UniProt P10275); experiment: qHTS assay to identify small molecule antagonists of the androgen receptor (AR) signaling pathway using the MDA cell line (AID 743042; further: nearly all actives have a fitted effect of over 55% in size)
# Summary of the method: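 Antagonist mode: compounds plus R1881 agonist added to MDA-kb2 AR-luc cells, incubated 16 h at 37C. Luciferase reporter luminescence quantified, with multiplexed CellTiter-Fluor readout for cell viability.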
# [19] = qHTS assay to test for compound auto fluorescence at 535 nm (green) in HEK293 cell free culture (AID 720682)
# Summary of the method: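 Fluorescein serves as the green reference fluorophore; each compound's intrinsic emission at 535 nm (excitation 485 nm) is reported as an equivalent amount of that dye, measured in serum-containing DMEM without cells.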
# [20] = molecular target: Androgen receptor (Homo sapiens) (UniProt P10275); experiment: qHTS assay to identify small molecule agonists of the androgen receptor (AR) signaling pathway using the MDA cell line (AID 743040; further: nearly all actives have a fitted effect of over 20% in size)
# Summary of the method: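 Cells plated, 5 h at 37C/0% CO2; compound or DMSO pinned; 16 h at 37C; ONE-Glo added; luminescence measured after 30 min at room temperature. Reporter line: MDA-kb2 with MMTV-luciferase responsive to AR and GR.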
SMILES,outcome [1],Potency [2],outcome [3],outcome [4],Potency [5],outcome [6],Potency [7],Potency [8],Potency [9],Potency [10],Potency [11],Potency [12],Potency [13],Potency [14],Potency [15],Potency [16],outcome [17],Potency [18],outcome [19],outcome [20]
CC(=O)Oc1ccc([N+](=O)[O-])cc1CCl,inactive,inactive,inactive,inactive,inactive,inactive,inactive,8.63 µM (active),1.72 µM (active),3.86 µM (active),inactive,54.5 µM (active),,,,,,,,
COc1cc(Nc2c(C#N)cnc3cc(OCCCN4CCN(C)CC4)c(OC)cc23)c(Cl)cc1Cl,inactive,inactive,inactive,inactive,,inactive,23.9 µM (active),1.88 µM (active),2.98 µM (active),2.37 µM (active),23.9 µM (active),33.5 µM (active),,,,,,,,
CC(C)=CCC1C(=O)N(c2ccccc2)N(c2ccccc2)C1=O,inactive,inactive,inactive,inactive,inactive,inactive,inactive,16.8 µM (active),16.8 µM (active),,inactive,,inactive,,,,,,,
O=C(CCCN1CC=C(n2c(=O)[nH]c3ccccc32)CC1)c1ccc(F)cc1,inactive,inactive,inactive,inactive,inactive,inactive,inactive,29.8 µM (active),,,inactive,inactive,inactive,inactive,inactive,,,,,
CC(CCC(=O)O)C(=O)O (stereo unspecified),inactive,inactive,inactive,inactive,inactive,inactive,inactive,inactive,inactive,,inactive,inactive,inactive,inactive,inactive,,,,,
C=Cc1ccc(S(=O)(=O)O)cc1,inactive,inactive,inactive,inactive,inactive,inactive,inactive,inactive and 30.6 µM (active),inactive and 38.6 µM (active),inactive and 2.17 µM (active),inactive,inactive,inactive,inactive,inactive and 19.5 µM (active),,,,,
FC(F)(F)c1ccccc1Cl,inactive,inactive,inactive,inactive,,inactive,inactive,inactive,inactive,inactive,inactive,inactive,inactive,inactive,inactive,,,,,
CCCCCCCCCCC(=O)O,inactive,inactive,inactive,inactive,inactive,inactive,inactive,inactive,inactive,inactive,inactive,inactive,inactive,inactive,,,,,,
COc1ccccc1N1CCN(CC(O)COc2cccc3ccccc23)CC1 (stereo unspecified),inactive,inactive,inactive,inactive,inactive,inactive,inactive,23.7 µM (active),29.8 µM (active),29.8 µM (active),,inactive,inactive,inactive,,,,,,
C1COC1,inactive,inactive,inactive,inactive,inactive,inactive,inactive,inactive,inactive,inactive,inactive,inactive,inactive,inactive,inactive,inactive,inactive,inactive,,
COc1ncnc(NS(=O)(=O)c2ccc(N)cc2)c1OC,inactive,inactive,inactive,inactive,,inactive,inactive,inactive,inactive,inactive,inactive,inactive,,,,,,,,
O=C1CCCCCCCCCCOCCCCO1,inactive,inactive,inactive,inactive,inactive,inactive,inactive,inactive,,,,inactive,inactive,inactive,inactive,,,,,
Cc1cc(=O)c2c(O)c3c(O)cc(=O)c4c3c3c(cc(O)c1c23)C(C)(C)C=4O,inactive,inactive,inactive,inactive,,,1.69 µM (active),0.944 µM (active),1.06 µM (active),1.06 µM (active),inactive,inactive,inactive,,,,,,inactive,
CC1CC(C)C(=O)C1=O (stereo unspecified),inactive,inactive,inactive,inactive,inactive,inactive,inactive,inactive,inactive,inactive,inactive,inactive,inactive,inactive,inactive,,,,,
Nc1nc2ccc([N+](=O)[O-])cc2s1,inactive,inactive,inactive,inactive,inactive,inactive,inactive,,64.8 µM (active),,inactive,,,,,,,inactive,,inactive

# — PubChem BioAssay (Tox21)
